Experimental data from PubChem BioAssay (Tox21).
Where “and” joins values, the source holds several entries; their conditions need not be identical. Equal entries are not always repeated. Inconclusive results are not listed. Where a structure was tested more than once in an assay, its records may differ in their call. Calls of active or inactive are those of the source. Unless noted, the call rests on the fitted dose curve; in most records, active means well fitted curve in the direction sought with a large enough effect in the repeat runs; inconclusive means weak or mixed curves; inactive means no such curve, though single readings can be large; an effect the other way counts as inactive or inconclusive.

Tests used:
[1] = qHTS assay to identify small molecule antagonists of the glucocorticoid receptor (GR) signaling pathway - cell viability counter screen (AID 720693); further: nearly all actives have a fitted effect of over 55% in size
[2] = qHTS assay for identifying genotoxic compounds that show differential cytotoxicity against isogenic chicken DT40 cell lines with known DNA damage response pathways - wild type cell line (AID 743012); further: nearly all actives have a fitted effect of over 60% in size; further: potency means the concentration at half of the fitted maximal effect
Method in brief: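 Cells (DT40 wild type, 300/well) are treated with DMSO-dissolved compounds after a ~0.5 h pre-incubation and kept 40 h at 37 C/5% CO2. Viability is then measured by CellTiter-Glo luminescence following 30 min at room temperature.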

[3] = qHTS assay for identifying genotoxic compounds that show differential cytotoxicity against isogenic chicken DT40 cell lines with known DNA damage response pathways - Rev3 mutant cell line (AID 743014); further: nearly all actives have a fitted effect of over 55% in size; further: potency means the concentration at half of the fitted maximal effect
[4] = qHTS assay for identifying genotoxic compounds that show differential cytotoxicity against isogenic chicken DT40 cell lines with known DNA damage response pathways - Rad54/Ku70 mutant cell line (AID 743015); further: nearly all actives have a fitted effect of over 60% in size; further: potency means the concentration at half of the fitted maximal effect
[5] = qHTS assay to identify small molecule antagonists of the androgen receptor (AR) signaling pathway - cell viability counter screen (AID 743033; further: nearly all actives have a fitted effect of over 45% in size)
[6] = molecular target: Androgen receptor (Homo sapiens) (UniProt P10275); assay: qHTS assay to identify small molecule agonists of the androgen receptor (AR) signaling pathway (AID 743036; active means well fitted activation curve with a large enough effect in the signal ratio in the repeat runs, with a control signal flat, not every such curve was filed as active; the % refers to the signal ratio)
Method in brief: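 Activation was read as beta-lactamase FRET signal from LiveBLAzer B/G substrate, added for 2 h at room temperature. Before that, GeneBLAzer AR-UAS-bla GripTite (HEK293) cells had 16 h compound exposure at 37C.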

[7] = molecular target: Androgen receptor (Homo sapiens) (UniProt P10275); assay: qHTS assay to identify small molecule agonists of the androgen receptor (AR) signaling pathway using the MDA cell line (AID 743040; further: nearly all actives have a fitted effect of over 20% in size)
Method in brief: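 Human breast carcinoma MDA-kb2 reporter cells (MMTV-luc, AR/GR elements) were treated for 16 h at 37C in 0% CO2 following a 5 h settling period. Signal was quantified by ONE-Glo luminescence.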

[8] = qHTS assay to identify small molecule antagonists of the androgen receptor (AR) signaling pathway using the MDA cell line - cell viability counter screen (AID 743041; further: nearly all actives have a fitted effect of over 45% in size)
Method in brief: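 Same-well cytotoxicity was assessed by CellTiter-Fluor in MDA-kb2 AR-luc cells after 16 h of compound treatment under R1881 agonism.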

[9] = molecular target: Androgen receptor (Homo sapiens) (UniProt P10275); assay: qHTS assay to identify small molecule antagonists of the androgen receptor (AR) signaling pathway using the MDA cell line (AID 743042; further: nearly all actives have a fitted effect of over 55% in size)
Method in brief: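 MDA-kb2 breast carcinoma cells carrying MMTV-luciferase (AR/GR responsive) were co-treated with compounds and the agonist R1881 for 16 h at 37C. Inhibition read as ONE-Glo luminescence; CellTiter-Fluor fluorescence measured in parallel for cytotoxicity.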

[10] = qHTS assay to identify small molecule antagonists of the thyroid receptor (TR) signaling pathway - cell viability counter screen (AID 743064); further: nearly all actives have a fitted effect of over 50% in size
Method in brief: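 In-well cytotoxicity read by CellTiter-Fluor (30 min, 37 C) following 23.5 h exposure of GH3 cells bearing a TRE-luciferase sensor. Compounds were added alongside 1 nM (final) T3 to drive TR transactivation.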

[11] = qHTS assay to identify small molecule antagonists of the thyroid receptor (TR) signaling pathway (AID 743065); further: series mostly up to about 70 µM; nearly all actives have a fitted effect of over 55% in size
Method in brief: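 GH3.TRE-Luc rat pituitary cells (two TREs driving luciferase) were dosed with compound, then stimulated with 1 nM T3 (final) for 23.5 h at 37 C. ONE-Glo luminescence was the read-out, with CellTiter-Fluor fluorescence as the cytotoxicity counter-screen.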

[12] = system: thyroid hormone receptor (rat, GH3 cells); assay: qHTS assay to identify small molecule agonists of the thyroid receptor (TR) signaling pathway (AID 743066; calls by dose curve)
[13] = qHTS assay to identify small molecule antagonists of the estrogen receptor alpha (ER-alpha) signaling pathway - cell viability counter screen (AID 743074; calls by dose curve;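 further: HEK293 cells carrying ER-alpha-UAS-bla reporter stimulated with 17beta-estradiol; nearly all actives have a fitted effect of over 45% in size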)
[14] = qHTS assay to identify small molecule antagonists of the estrogen receptor alpha (ER-alpha) signaling pathway using the BG1 cell line - cell viability counter screen (AID 743081);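 further: compound given together with 17beta-estradiol as the ER stimulus; series mostly up to about 70 µM; nearly all actives have a fitted effect of over 45% in size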
Aromatase (Homo sapiens) = Aromatase (Homo sapiens) (UniProt P11511); assay: qHTS assay to identify aromatase inhibitors (AID 743083)
[15] = molecular target: Estrogen receptor (Homo sapiens) (UniProt P03372); assay: qHTS assay to identify small molecule antagonists of the estrogen receptor alpha (ER-alpha) signaling pathway (AID 743069; active means well fitted curve in the direction sought with a large enough effect in the signal ratio in the repeat runs, not every such curve was filed as active; the % refers to the signal ratio)
Method in brief: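 Reporter cells (ER-alpha-bla, HEK293 background) are conditioned overnight in stripped-serum medium (2% charcoal-stripped FBS). Compound and 17beta-estradiol exposure runs 18 hr at 37C, 5% CO2.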

[16] = molecular target: Estrogen receptor (Homo sapiens) (UniProt P03372); assay: qHTS assay to identify small molecule agonists of the estrogen receptor alpha (ER-alpha) signaling pathway (AID 743075; calls by dose curve;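 further: HEK293 GripTite cells with ER-alpha and UAS-driven beta-lactamase reporter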)
[17] = molecular target: Estrogen receptor (Homo sapiens) (UniProt P03372); assay: qHTS assay to identify small molecule agonists of the estrogen receptor alpha (ER-alpha) signaling pathway using the BG1 cell line (AID 743079); further: nearly all actives have a fitted effect of over 20% in size; further: potency means the concentration at half of the fitted maximal effect
[18] = qHTS assay to identify small molecule antagonists of the estrogen receptor alpha (ER-alpha) signaling pathway using the BG1 cell line (AID 743080; calls by dose curve;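 further: BG1 cells stimulated with 17beta-estradiol alongside compound; nearly all actives have a fitted effect of over 25% in size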; further: potency means the concentration at half of the fitted maximal effect)
Method in brief: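 Luminescence from a 4×ERE-luciferase reporter in BG1-Luc-4E2 cells served as read-out. Cells, pre-cultured 5 days in stripped-serum phenol-red-free medium, were exposed to compound with 17beta-estradiol co-stimulation for 21.5 h at 37 C.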

[19] = molecular target: Androgen receptor (Homo sapiens) (UniProt P10275); assay: qHTS assay to identify small molecule antagonists of the androgen receptor (AR) signaling pathway (AID 743035; active means well fitted inhibition curve with a large enough effect in the signal ratio in the repeat runs, not every such curve was filed as active; the % refers to the signal ratio)
Method in brief: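 Antagonism is scored as loss of R1881-driven beta-lactamase reporter expression in HEK293 cells carrying the reporter under a UAS element, after 16 h co-treatment at 37C and a 2 h room-temperature FRET substrate read.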
On the % scale 0 is the no-effect control and ±100 the full control effect.

Sequence of Androgen receptor (Homo sapiens) (P10275 whole entry, looked up): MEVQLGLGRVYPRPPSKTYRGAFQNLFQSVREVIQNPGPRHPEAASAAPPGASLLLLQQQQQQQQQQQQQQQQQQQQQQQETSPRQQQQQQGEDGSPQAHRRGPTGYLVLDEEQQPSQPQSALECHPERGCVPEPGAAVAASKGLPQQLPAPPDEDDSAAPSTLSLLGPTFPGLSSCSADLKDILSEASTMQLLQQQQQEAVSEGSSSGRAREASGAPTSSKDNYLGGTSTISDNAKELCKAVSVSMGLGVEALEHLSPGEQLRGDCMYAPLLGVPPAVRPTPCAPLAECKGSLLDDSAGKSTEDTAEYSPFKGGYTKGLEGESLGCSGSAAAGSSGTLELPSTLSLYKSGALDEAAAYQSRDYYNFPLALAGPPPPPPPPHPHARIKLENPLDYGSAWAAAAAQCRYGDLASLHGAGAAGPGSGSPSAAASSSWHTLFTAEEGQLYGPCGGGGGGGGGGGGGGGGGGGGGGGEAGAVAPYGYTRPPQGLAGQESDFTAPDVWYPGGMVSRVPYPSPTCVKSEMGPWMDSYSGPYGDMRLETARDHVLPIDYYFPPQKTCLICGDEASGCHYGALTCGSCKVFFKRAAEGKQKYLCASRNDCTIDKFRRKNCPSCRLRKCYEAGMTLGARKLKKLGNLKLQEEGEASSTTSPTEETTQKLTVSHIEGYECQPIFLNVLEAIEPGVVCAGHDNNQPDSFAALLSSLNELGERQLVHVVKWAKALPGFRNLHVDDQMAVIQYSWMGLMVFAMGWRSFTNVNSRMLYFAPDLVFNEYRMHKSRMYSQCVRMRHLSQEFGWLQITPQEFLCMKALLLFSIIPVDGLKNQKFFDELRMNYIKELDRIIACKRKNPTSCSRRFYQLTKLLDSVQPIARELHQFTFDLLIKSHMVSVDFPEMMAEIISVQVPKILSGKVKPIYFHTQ
Sequence of Aromatase (Homo sapiens) (P11511 whole entry, looked up): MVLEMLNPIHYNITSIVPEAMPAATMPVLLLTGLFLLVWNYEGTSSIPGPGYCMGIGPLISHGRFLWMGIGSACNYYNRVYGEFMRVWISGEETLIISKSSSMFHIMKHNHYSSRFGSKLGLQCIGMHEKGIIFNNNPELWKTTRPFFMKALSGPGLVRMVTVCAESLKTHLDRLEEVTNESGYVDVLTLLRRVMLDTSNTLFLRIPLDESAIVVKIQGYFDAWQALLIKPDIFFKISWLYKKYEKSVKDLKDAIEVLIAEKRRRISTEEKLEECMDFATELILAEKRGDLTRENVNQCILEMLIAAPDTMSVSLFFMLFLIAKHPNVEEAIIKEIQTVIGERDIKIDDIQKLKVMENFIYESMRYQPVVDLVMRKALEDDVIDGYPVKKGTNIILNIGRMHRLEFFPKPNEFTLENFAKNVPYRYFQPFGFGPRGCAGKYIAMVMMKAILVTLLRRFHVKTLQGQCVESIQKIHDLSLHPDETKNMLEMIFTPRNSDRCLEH
Sequence of Estrogen receptor (Homo sapiens) (P03372 whole entry, looked up): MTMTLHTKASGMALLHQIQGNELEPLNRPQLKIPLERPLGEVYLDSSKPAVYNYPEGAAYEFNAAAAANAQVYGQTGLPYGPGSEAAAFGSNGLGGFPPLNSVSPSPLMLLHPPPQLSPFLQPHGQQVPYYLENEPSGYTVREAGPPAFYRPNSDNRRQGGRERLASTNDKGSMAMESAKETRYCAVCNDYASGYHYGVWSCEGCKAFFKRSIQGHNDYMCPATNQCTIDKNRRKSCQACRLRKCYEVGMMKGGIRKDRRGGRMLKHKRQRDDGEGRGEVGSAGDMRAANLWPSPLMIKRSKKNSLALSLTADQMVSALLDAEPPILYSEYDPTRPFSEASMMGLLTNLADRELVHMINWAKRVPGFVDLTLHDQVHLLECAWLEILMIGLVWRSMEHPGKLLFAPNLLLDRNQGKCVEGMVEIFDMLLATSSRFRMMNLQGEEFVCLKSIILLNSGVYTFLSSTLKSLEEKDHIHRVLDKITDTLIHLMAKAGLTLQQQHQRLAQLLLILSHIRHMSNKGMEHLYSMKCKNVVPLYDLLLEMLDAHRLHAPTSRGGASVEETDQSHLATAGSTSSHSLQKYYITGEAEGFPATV

CCNc1nc(NC(C)C)nc(SC)n1
inactive: outcome [1] | outcome [5] | outcome [6] | outcome [7] | outcome [8] | outcome [9] | Potency [10] | Potency [11] | outcome [12] | Potency [13] | outcome [14] | Potency (Aromatase (Homo sapiens))
inactive and 61.1 µM (active): Potency [2]
active: Potency [3] 61.1 µM | Potency [4] 61.1 µM

Cc1ccccc1O
inactive: outcome [1] | Potency [2] | Potency [3] | Potency [4] | outcome [5] | outcome [8] | Potency [10] | Potency [11] | outcome [12] | Potency [15] | Potency [13] | Potency [16] | Potency [17] | Potency [18] | outcome [14] | Potency (Aromatase (Homo sapiens))

C=C(C)CCl
inactive: outcome [1] | Potency [2] | Potency [3] | Potency [4] | outcome [5] | Potency [19] | outcome [6] | outcome [7] | outcome [8] | outcome [9] | activity change, negative = cytotoxic [10] -10.5% [at 8.44 µM] | Potency [11] | outcome [12] | Potency [15] | Potency [13] | Potency [16] | Potency [17] | Potency [18] | outcome [14] | Potency (Aromatase (Homo sapiens))

O=[N+]([O-])c1ccc([As](=O)(O)O)cc1
inactive: outcome [1] | Potency [2] | Potency [3] | Potency [4] | outcome [5] | outcome [8] | Potency [10] | Potency [11] | outcome [12] | Potency [15] | Potency [13] | Potency [16] | Potency [17] | Potency [18] | outcome [14] | Potency (Aromatase (Homo sapiens))

CCN(CC)c1ccccc1
inactive: outcome [1] | Potency [2] | Potency [3] | Potency [4] | outcome [5] | Potency [19] | outcome [6] | outcome [7] | outcome [8] | outcome [9] | Potency [10] | Potency [11] | outcome [12] | Potency [15] | Potency [13] | Potency [16] | Potency [17] | Potency [18] | outcome [14] | Potency (Aromatase (Homo sapiens))

[N-]=[N+]=[N-]
inactive: outcome [1] | Potency [2] | Potency [3] | Potency [4] | outcome [5] | Potency [19] | outcome [6] | outcome [7] | outcome [8] | outcome [9] | Potency [10] | Potency [11] | outcome [12] | Potency [15] | Potency [13] | Potency [16] | Potency [17] | outcome [14] | Potency (Aromatase (Homo sapiens))
inactive and 68.6 µM (active): Potency [18]

c1ccc(-c2ccccc2)cc1
inactive: outcome [1] | Potency [2] | Potency [3] | Potency [4] | outcome [5] | Potency [19] | outcome [6] | outcome [7] | outcome [8] | outcome [9] | Potency [10] | Potency [11] | outcome [12] | Potency [15] | Potency [13] | Potency [16] | Potency [17] | Potency [18] | outcome [14] | Potency (Aromatase (Homo sapiens))

CNC(=O)Oc1ccccc1OC(C)C
inactive: outcome [1] | Potency [2] | Potency [3] | Potency [4] | outcome [5] | outcome [8] | Potency [10] | Potency [11] | outcome [12] | Potency [15] | Potency [13] | Potency [16] | Potency [17] | Potency [18] | outcome [14] | Potency (Aromatase (Homo sapiens))

C#CCN(C)[C@H](C)Cc1ccccc1
inactive: outcome [1] | Potency [2] | Potency [3] | Potency [4] | outcome [5] | outcome [8] | Potency [10] | Potency [11] | outcome [12] | Potency [15] | Potency [13] | Potency [16] | Potency [17] | Potency [18] | outcome [14] | Potency (Aromatase (Homo sapiens))

O=NN1CCCCCCC1
inactive: outcome [1] | Potency [2] | Potency [3] | Potency [4] | outcome [5] | outcome [8] | Potency [10] | Potency [11] | outcome [12] | Potency [15] | Potency [13] | Potency [16] | Potency [18] | outcome [14] | Potency (Aromatase (Homo sapiens))

CCCCOC(=O)c1ccccc1C(=O)OCCCC
inactive: outcome [1] | Potency [3] | Potency [4] | outcome [5] | outcome [8] | Potency [10] | Potency [11] | outcome [12] | Potency [15] | Potency [13] | Potency [16] | Potency [18] | outcome [14] | Potency (Aromatase (Homo sapiens))
active: Potency [2] 24.3 µM
77 µM (active) and inactive: Potency [17]

O=C(NC(=O)c1c(F)cccc1F)Nc1cc(Cl)c(OC(F)(F)C(F)C(F)(F)F)cc1Cl (stereo unspecified)
active: Potency [2] 3.35 µM | Potency [3] 4.22 µM | Potency [4] 5.96 µM and 21.7 µM
inactive: outcome [1] | outcome [5] | Potency [19] | outcome [6] | outcome [7] | outcome [8] | Potency [10] | Potency [11] | outcome [12] | Potency [15] | Potency [13] | Potency [16] | Potency [17] | Potency [18] | outcome [14] | Potency (Aromatase (Homo sapiens))

Nc1c(Cl)c(Cl)nc(C(=O)O)c1Cl
inactive: outcome [1] | Potency [2] | Potency [3] | Potency [4] | outcome [5] | outcome [8] | Potency [10] | Potency [11] | outcome [12] | Potency [15] | Potency [13] | Potency [16] | Potency [17] | Potency [18] | outcome [14] | Potency (Aromatase (Homo sapiens))

O=S(=O)(c1ccc(Cl)cc1)c1cc(Cl)c(Cl)cc1Cl
inactive and 61.1 µM (active): Potency [3]
inactive and 48.6 µM (active): Potency [2]
active: Potency [18] 48.6 µM
inactive: outcome [1] | outcome [5] | outcome [8] | Potency [10] | Potency [11] | outcome [12] | Potency [15] | Potency [13] | Potency [16] | outcome [14] | Potency (Aromatase (Homo sapiens))
inactive and 54.5 µM (active): Potency [4]

COCCl
inactive: outcome [1] | Potency [2] | Potency [4] | outcome [5] | Potency [19] | outcome [6] | outcome [7] | outcome [8] | outcome [9] | Potency [10] | Potency [11] | outcome [12] | Potency [13] | outcome [14] | Potency (Aromatase (Homo sapiens))
inactive and 13.8 µM (active): Potency [3]
